In PubChem BioAssay (NCI):
“And” between values parts separate entries of the source, which are not always exact repeats. Equal values may be shown once. This is part of a sample that, as a whole, favours compounds with a hit. Of some 83,000 tested, about 20% had one in any assay.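 How to read the values: 0–100, growth inhibition (40 = 60% inhibited); 0, no net growth; -100 to 0, cell death (-40 = 40% of starting cells died; -100 = all dead).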 The source made the active and inactive calls. The calls were made as follows: active = growth percent below 10; inactive = the rest.

tested on: HL-60(TB) leukemia; experiment: NCI-60 one-dose screen, 48 h (100 = growth as untreated, 0 = no growth, -100 = all killed); conditions: 10 µM unless noted

Structure (SMILES) | growth
CCn1cnc(C[C@H](NC(=O)[C@@H](NC(=O)Nc2cc(C(F)(F)F)cc(C(F)(F)F)c2)C(C)(C)C)C(=O)OC)c1 | -71.5% [100 µM] (active)
CCOc1ccc2cc(-c3nn(CC4CCN(C)CC4)c4ncnc(N)c34)ccc2c1 | 96.7% (inactive) and 54.3% (inactive)
COc1ccccc1S(=O)(=O)Nc1ccc2c(c1)CN(C)C(=O)N2 | 21.9% (inactive)
COc1cc(/C=N/NC(=O)Cn2c(-c3ccc(C)o3)nc3ccccc32)ccc1OCc1ccccc1 | 87.4% (inactive)
O=C(O)CN(CCN(CC(=O)O)CC(=O)O)CCN(CC(=O)O)CC(=O)O | -51.1% (active) and 109% (inactive) and 94.7% (inactive)
CC(C)CCN(CCCNc1c2c(nc3ccccc13)CCCC2)CCC(C)C | 102% (inactive)
O=C(Nc1ccccc1Cl)Oc1ccc(-c2ccccc2)cc1 | 97.4% (inactive)
C=C1C(=O)O[C@H]2[C@H]1CC/C(COC(=O)N[C@H]1C[C@H](O[C@H]3C[C@](O)(C(=O)CO)Cc4c(O)c5c(c(O)c43)C(=O)c3c(OC)cccc3C5=O)O[C@@H](C)[C@H]1O)=C\CC[C@@]1(C)O[C@@H]21 | -31.2% (active)
COC(=O)[C@]12CC[C@@H](C)[C@H](C)[C@@H]1C1=CC[C@@H]3[C@@]4(C)CC(=O)[C@H](O)[C@@](C)(CO)[C@@H]4C(=O)C[C@@]3(C)[C@]1(C)CC2 | -33.3% (active)
O=C(CCl)N(C1CCCCC1)C1CCCCC1 | 104% (inactive)
CCCCC1(CC)COC(CCC)OC1 (centres undefined) | 115% (inactive)
Cc1cccc(Cl)c1NC(=O)c1ccc2nc(NC(=O)NC3CC(C)(C)NC(C)(C)C3)sc2c1 | 110% (inactive)
OC(COc1ccccc1Cl)COc1ccccc1Cl | 94.3% (inactive)
CC(=O)Nc1nc(C)c(C(=O)NNS(=O)(=O)c2ccccc2)s1 | 174% (inactive)
COc1cnc2c(c1)C(=O)c1c-2n(CCCN2CCCC2)c(=O)c2cc([N+](=O)[O-])ccc12 | -24.9% (active)
O=c1oc2ccc([N+](=O)[O-])cc2cc1Br | 105% (inactive)
COc1ccc2nc(NC(=O)CN3CCn4c(nnc4C(F)(F)F)C3)sc2c1 | 103% (inactive)

Structure (SMILES) | growth
CC(=O)c1c(O)c(C)c(O)c2c1OC1=CC(=O)/C(=C(/C)N)C(=O)C12C (centres undefined) | 84.4% (inactive)
O=C(N/N=C/c1ccc(F)cc1)c1ccc(C(F)(F)F)nc1Nc1cccc(C(F)(F)F)c1 | -37.2% (active)
CC(=O)N1c2ccccc2NC2=C(C(=O)N(C)C2(C)C)C1C (centres undefined) | 7.5% (active)
O=C(Cn1c(=O)ccn(CCCCCCCCOc2ccc(Br)cc2)c1=O)Nc1ccc(Oc2ccc(Cl)cc2)cc1 | 48.7% (inactive)
O=C1C2=C(CCN(Cc3ccccc3)C2)N2CCN=C2N1Cc1ccc(F)cc1F | 27.8% (inactive)
C=C(C)[C@@H]1CC[C@]2(C(=O)O)CC[C@]3(C)[C@H](CC[C@@H]4[C@@]5(C)C/C(=C/c6ccc(OC)cc6)C(=O)C(C)(C)[C@@H]5CC[C@]43C)[C@@H]12 | 2.12% (active)
COc1ccc(C(=O)C(O)c2ccc(OC)cc2)cc1 (centres undefined) | 97.2% (inactive) and 94.5% (inactive)
CC1(C)Cc2c(cn(Cc3ccccc3)c2-c2ccccc2)-c2oncc21 | 85.7% (inactive)
CCCCN1C(=O)/C(=c2\sc3n(c2=O)C2C(NN=3)N(CC)C(=O)N2CC)c2ccccc21 (centres undefined) | -52.2% (active)
CCOC(=O)c1cc2c(n1Cc1ccccc1OC)-c1oncc1CCC2 | 14.4% (inactive)
CCN(C(C)=O)c1ccc([N+](=O)[O-])cc1 | 114% (inactive)
COc1ccc(Cl)cc1NC(=O)c1cc2c([nH]1)-c1nc(NC(=O)C(C)(C)C)sc1CC2 | 60.9% (inactive)
COc1cc(C2CC(c3ccccc3)=NN2C=O)ccc1Oc1ccnc2cc(Cl)ccc12 (centres undefined) | 33.5% (inactive)
c1ccc(NCc2ccc3c(c2)OCO3)cc1 | 94.6% (inactive) and 96.1% (inactive)
COc1ccc2nc3ccccc3c(NCCNCCO)c2c1 | 6.15% (active)
Cc1cc(N=Nc2ccc(-c3ccc(N=Nc4ccc(O)c(C(=O)O)c4)cc3)cc2)c(N)c(N=Nc2ccc(C(=O)O)cc2)c1N | 81% (inactive)
CCOC(=O)/C=C1/SC(=Nc2ccc(C#N)cc2)N(Cc2ccco2)C1=O | -26.6% (active)
